# ChEMBL document CHEMBL2218924, “A broad activity screen in support of a chemogenomic map for kinase signalling research and drug discovery” (Biochem J, 2013)
# Experiments:
# [1] = biological target: T1, Ephrin type-A receptor 3 (Homo sapiens) (UniProt P29320); settings: at 10 µM
# T1 sequence (whole entry): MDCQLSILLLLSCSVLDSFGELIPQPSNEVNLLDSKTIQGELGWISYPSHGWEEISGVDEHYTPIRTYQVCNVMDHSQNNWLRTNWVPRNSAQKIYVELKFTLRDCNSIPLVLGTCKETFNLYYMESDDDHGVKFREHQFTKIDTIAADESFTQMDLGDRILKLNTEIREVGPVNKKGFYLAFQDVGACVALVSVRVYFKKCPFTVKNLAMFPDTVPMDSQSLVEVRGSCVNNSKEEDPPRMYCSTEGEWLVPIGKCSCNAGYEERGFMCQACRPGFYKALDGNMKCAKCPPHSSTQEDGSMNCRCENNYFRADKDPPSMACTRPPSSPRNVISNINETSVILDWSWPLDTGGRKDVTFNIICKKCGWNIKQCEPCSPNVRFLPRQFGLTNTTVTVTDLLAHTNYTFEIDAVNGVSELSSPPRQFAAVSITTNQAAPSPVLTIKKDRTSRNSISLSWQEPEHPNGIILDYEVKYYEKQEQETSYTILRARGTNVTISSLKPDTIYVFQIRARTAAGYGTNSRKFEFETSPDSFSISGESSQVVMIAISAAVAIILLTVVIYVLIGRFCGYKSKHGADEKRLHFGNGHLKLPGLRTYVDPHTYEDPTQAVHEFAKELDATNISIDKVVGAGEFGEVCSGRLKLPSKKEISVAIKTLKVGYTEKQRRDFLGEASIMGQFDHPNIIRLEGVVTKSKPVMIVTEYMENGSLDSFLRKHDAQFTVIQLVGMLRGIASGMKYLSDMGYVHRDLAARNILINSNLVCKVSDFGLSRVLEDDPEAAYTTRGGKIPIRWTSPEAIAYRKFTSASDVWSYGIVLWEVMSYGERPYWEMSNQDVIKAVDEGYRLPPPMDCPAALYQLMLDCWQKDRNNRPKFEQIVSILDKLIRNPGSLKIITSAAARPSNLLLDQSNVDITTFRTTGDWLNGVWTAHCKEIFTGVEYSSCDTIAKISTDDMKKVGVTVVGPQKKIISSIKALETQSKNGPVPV
# [2] = biological target: Ephrin type-A receptor 4 (Homo sapiens) (UniProt P54764); settings: at 10 µM
# Ephrin type-A receptor 4 (Homo sapiens), sequence (P54764 whole entry): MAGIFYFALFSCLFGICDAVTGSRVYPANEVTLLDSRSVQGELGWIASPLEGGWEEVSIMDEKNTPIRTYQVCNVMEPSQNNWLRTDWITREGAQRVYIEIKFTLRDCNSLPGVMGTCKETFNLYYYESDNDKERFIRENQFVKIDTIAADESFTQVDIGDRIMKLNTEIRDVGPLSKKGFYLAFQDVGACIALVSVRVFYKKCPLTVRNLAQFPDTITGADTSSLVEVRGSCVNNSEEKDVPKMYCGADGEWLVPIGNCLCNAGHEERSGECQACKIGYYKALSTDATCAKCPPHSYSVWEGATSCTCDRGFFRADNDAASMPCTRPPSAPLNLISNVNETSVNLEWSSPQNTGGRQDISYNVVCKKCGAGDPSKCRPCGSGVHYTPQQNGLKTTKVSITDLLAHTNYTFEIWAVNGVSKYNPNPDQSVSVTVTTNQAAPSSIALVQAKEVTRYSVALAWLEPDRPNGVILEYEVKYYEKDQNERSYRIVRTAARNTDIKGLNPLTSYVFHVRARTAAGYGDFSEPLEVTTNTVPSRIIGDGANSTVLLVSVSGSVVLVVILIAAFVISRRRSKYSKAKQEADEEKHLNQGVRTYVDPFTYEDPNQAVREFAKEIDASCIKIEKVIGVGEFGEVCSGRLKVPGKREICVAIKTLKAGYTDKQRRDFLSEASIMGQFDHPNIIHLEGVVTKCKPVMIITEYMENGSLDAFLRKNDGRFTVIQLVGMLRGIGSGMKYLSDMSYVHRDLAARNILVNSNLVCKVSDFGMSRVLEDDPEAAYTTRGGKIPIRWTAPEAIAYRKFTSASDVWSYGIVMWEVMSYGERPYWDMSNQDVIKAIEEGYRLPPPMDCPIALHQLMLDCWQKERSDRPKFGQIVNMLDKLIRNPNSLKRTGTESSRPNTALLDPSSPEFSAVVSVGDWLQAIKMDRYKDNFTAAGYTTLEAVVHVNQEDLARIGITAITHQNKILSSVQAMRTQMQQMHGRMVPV
# [3] = biological target: Ephrin type-A receptor 5 (Homo sapiens) (UniProt P54756); settings: at 1 µM
# [4] = biological target: Ephrin type-A receptor 5 (Homo sapiens) (UniProt P54756); settings: at 10 µM
# [5] = biological target: Ephrin type-A receptor 7 (Homo sapiens) (UniProt Q15375); settings: at 1 µM
# Ephrin type-A receptor 7 (Homo sapiens), sequence (Q15375 28-998 limits assumed): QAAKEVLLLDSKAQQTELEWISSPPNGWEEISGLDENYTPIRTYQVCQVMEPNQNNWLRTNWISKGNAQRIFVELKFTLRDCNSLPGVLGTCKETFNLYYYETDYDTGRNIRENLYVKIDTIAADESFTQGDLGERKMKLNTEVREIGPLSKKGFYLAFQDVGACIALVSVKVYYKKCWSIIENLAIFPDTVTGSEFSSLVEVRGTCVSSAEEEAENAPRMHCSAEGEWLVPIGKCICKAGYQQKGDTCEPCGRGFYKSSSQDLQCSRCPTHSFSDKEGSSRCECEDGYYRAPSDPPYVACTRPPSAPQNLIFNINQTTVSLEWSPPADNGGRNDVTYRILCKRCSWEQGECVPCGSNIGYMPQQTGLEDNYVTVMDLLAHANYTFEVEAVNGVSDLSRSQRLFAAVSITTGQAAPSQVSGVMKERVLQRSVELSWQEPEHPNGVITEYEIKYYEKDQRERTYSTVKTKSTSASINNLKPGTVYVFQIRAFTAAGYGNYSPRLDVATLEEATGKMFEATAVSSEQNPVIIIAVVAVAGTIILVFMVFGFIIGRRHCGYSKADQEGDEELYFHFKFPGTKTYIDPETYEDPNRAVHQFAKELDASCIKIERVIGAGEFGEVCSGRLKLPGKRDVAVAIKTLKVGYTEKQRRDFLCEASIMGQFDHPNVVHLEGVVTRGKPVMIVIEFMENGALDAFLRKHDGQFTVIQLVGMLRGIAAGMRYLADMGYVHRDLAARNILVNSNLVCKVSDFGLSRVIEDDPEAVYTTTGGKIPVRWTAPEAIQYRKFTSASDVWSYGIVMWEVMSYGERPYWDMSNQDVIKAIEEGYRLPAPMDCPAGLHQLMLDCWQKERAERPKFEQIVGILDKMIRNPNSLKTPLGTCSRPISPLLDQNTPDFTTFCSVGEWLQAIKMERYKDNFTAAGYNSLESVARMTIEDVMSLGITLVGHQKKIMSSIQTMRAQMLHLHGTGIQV
# [6] = biological target: Ephrin type-A receptor 7 (Homo sapiens) (UniProt Q15375); settings: at 10 µM
# [7] = biological target: T2, Ephrin type-A receptor 8 (Homo sapiens) (UniProt P29322); settings: at 1 µM
# T2 sequence (whole entry): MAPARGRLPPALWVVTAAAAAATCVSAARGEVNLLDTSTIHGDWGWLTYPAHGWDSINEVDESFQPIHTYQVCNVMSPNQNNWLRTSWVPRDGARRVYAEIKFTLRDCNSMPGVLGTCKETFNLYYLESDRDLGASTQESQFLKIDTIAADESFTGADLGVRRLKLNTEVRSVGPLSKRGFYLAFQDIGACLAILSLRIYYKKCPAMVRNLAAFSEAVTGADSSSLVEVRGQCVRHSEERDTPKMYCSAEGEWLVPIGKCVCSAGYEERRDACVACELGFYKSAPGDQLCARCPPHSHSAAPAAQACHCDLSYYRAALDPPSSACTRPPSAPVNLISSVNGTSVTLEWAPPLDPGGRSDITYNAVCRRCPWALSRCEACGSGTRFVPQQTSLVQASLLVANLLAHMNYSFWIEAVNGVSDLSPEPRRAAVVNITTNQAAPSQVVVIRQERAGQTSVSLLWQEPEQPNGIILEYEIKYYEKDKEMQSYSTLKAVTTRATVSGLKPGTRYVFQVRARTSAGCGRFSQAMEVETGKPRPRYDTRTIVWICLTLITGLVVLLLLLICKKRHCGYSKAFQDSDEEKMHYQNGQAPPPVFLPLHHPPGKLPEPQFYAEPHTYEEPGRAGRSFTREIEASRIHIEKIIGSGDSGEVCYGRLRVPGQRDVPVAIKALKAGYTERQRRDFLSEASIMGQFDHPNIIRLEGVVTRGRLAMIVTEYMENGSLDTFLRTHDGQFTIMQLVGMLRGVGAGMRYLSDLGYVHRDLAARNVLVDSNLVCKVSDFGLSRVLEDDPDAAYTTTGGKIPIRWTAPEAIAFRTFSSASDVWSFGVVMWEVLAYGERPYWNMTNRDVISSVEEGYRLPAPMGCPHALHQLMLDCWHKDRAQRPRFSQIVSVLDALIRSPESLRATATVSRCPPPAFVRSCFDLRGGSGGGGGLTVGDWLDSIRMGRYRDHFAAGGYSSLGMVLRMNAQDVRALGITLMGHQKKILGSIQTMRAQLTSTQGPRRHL
# [8] = biological target: T2, Ephrin type-A receptor 8 (Homo sapiens); settings: at 10 µM
# [9] = biological target: T3, Ephrin type-B receptor 1 (Homo sapiens) (UniProt P54762); settings: at 1 µM
# T3 sequence (whole entry): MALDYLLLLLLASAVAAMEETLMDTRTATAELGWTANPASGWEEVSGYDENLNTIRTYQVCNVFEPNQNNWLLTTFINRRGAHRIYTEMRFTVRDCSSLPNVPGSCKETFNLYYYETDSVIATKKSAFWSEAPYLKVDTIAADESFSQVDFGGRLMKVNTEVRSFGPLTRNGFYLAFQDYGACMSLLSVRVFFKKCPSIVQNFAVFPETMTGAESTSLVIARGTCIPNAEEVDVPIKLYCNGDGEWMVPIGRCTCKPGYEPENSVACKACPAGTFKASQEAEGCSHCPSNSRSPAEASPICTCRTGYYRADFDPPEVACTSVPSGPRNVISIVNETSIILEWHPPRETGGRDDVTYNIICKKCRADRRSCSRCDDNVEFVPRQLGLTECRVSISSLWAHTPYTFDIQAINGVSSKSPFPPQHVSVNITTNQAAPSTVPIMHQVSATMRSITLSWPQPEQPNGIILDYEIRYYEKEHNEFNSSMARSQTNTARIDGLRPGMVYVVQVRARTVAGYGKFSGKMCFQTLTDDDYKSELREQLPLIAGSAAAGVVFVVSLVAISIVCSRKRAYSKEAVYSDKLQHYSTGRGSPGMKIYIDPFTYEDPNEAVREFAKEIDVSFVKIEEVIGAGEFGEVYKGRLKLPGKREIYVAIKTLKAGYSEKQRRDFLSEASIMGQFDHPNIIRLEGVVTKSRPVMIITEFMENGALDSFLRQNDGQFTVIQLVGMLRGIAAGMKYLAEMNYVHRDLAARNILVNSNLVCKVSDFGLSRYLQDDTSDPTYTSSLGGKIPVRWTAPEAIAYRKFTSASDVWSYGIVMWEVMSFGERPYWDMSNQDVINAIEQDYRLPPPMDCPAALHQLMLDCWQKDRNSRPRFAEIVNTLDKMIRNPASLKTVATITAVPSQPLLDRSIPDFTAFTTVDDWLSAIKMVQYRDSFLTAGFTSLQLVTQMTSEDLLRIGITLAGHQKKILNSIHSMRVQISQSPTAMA
# [10] = biological target: T3, Ephrin type-B receptor 1 (Homo sapiens); settings: at 10 µM
# [11] = biological target: T4, Ephrin type-B receptor 4 (Homo sapiens) (UniProt P54760); settings: at 1 µM
# T4 sequence (whole entry): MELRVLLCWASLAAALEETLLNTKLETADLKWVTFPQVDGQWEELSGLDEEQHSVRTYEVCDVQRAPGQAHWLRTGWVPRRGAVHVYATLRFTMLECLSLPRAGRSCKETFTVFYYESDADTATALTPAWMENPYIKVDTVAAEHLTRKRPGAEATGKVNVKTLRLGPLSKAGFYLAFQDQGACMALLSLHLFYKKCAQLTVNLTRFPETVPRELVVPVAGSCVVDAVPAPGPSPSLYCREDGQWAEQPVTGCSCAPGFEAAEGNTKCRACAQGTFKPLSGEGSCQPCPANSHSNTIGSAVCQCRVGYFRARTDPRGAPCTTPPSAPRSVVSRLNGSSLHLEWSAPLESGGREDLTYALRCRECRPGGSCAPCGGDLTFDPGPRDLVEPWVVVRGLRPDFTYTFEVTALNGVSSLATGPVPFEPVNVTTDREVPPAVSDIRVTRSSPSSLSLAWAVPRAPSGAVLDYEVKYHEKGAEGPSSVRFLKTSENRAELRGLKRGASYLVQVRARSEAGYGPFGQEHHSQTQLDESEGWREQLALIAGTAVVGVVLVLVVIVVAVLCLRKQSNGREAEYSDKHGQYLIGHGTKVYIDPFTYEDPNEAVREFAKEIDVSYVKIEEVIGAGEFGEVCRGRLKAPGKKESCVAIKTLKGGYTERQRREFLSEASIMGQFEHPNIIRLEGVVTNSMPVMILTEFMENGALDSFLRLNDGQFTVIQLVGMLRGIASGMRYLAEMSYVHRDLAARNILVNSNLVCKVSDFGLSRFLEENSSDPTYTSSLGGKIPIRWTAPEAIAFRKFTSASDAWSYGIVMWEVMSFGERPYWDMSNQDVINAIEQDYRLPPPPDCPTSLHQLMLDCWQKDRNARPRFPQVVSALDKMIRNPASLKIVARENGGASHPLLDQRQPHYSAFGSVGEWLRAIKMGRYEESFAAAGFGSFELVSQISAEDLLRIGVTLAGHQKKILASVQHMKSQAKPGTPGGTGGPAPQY
# [12] = biological target: T4, Ephrin type-B receptor 4 (Homo sapiens); settings: at 10 µM
# [13] = biological target: Receptor tyrosine-protein kinase erbB-4 (Homo sapiens) (UniProt Q15303); settings: at 1 µM
# Receptor tyrosine-protein kinase erbB-4 (Homo sapiens), sequence (Q15303 whole entry): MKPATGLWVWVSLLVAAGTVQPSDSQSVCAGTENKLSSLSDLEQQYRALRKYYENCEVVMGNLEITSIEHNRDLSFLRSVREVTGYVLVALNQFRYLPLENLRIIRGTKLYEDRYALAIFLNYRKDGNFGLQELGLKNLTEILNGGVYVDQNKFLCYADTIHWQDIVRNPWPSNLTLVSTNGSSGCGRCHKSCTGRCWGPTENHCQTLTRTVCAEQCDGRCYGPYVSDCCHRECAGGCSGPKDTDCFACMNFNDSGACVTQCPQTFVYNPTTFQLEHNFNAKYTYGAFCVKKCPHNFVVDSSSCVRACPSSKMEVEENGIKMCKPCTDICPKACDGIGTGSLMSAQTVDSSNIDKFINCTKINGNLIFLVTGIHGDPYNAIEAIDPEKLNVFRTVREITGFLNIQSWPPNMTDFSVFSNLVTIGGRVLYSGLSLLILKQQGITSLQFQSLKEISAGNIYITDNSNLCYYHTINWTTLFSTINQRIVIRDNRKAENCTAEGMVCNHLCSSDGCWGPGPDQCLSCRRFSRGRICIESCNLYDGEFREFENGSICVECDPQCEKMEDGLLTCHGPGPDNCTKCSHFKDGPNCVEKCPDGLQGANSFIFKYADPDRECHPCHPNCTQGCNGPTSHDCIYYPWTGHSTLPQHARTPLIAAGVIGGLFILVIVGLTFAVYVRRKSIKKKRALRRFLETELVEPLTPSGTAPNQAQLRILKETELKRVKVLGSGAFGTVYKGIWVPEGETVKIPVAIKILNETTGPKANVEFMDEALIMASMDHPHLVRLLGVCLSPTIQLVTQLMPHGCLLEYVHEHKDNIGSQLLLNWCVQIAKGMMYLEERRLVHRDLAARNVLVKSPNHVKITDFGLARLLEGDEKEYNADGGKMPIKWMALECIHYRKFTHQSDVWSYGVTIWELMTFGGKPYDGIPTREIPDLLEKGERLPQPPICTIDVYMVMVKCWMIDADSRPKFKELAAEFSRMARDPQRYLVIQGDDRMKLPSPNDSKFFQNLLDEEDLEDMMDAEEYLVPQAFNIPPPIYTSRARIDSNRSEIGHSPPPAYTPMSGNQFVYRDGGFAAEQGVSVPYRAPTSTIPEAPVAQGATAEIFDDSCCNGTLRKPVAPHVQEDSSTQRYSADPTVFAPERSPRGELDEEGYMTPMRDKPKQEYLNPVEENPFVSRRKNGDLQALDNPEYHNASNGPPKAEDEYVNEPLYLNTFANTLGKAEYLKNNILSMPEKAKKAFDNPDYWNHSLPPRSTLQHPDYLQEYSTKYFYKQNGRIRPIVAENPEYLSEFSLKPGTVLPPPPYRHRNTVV
# [14] = biological target: Receptor tyrosine-protein kinase erbB-4 (Homo sapiens) (UniProt Q15303); settings: at 10 µM
# [15] = biological target: Focal adhesion kinase 1 (Homo sapiens) (UniProt Q05397); settings: at 1 µM
# Focal adhesion kinase 1 (Homo sapiens), sequence (Q05397 2-1052 limits assumed): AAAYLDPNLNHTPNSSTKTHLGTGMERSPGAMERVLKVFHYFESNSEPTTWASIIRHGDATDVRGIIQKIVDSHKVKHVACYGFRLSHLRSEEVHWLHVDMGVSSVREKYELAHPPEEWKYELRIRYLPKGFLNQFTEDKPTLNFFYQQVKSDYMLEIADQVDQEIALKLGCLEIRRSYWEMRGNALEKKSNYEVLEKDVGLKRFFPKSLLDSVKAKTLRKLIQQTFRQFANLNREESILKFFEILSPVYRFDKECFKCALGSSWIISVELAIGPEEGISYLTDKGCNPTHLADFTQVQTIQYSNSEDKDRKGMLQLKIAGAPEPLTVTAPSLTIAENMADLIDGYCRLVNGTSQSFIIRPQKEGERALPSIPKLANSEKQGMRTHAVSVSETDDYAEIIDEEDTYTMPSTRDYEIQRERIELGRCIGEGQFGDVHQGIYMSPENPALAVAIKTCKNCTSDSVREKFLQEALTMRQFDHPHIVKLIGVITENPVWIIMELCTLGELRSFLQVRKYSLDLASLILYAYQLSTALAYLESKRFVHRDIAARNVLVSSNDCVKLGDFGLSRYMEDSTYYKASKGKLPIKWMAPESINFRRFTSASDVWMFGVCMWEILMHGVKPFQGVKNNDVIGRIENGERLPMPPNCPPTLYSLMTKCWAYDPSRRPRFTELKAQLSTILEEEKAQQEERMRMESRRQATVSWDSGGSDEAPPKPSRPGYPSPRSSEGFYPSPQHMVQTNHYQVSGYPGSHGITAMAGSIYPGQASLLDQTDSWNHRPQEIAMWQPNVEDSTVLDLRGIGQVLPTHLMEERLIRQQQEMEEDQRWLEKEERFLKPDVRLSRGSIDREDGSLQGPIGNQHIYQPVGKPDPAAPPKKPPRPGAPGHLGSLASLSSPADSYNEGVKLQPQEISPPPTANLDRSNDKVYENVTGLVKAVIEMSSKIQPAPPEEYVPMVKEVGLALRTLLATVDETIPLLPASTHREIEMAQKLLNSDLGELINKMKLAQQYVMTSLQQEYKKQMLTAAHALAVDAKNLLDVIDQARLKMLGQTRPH
# [16] = biological target: Ephrin type-A receptor 4 (Homo sapiens) (UniProt P54764); settings: at 1 µM
# [17] = biological target: T5, Ephrin type-B receptor 3 (Homo sapiens) (UniProt P54753); settings: at 1 µM
# T5 sequence (whole entry): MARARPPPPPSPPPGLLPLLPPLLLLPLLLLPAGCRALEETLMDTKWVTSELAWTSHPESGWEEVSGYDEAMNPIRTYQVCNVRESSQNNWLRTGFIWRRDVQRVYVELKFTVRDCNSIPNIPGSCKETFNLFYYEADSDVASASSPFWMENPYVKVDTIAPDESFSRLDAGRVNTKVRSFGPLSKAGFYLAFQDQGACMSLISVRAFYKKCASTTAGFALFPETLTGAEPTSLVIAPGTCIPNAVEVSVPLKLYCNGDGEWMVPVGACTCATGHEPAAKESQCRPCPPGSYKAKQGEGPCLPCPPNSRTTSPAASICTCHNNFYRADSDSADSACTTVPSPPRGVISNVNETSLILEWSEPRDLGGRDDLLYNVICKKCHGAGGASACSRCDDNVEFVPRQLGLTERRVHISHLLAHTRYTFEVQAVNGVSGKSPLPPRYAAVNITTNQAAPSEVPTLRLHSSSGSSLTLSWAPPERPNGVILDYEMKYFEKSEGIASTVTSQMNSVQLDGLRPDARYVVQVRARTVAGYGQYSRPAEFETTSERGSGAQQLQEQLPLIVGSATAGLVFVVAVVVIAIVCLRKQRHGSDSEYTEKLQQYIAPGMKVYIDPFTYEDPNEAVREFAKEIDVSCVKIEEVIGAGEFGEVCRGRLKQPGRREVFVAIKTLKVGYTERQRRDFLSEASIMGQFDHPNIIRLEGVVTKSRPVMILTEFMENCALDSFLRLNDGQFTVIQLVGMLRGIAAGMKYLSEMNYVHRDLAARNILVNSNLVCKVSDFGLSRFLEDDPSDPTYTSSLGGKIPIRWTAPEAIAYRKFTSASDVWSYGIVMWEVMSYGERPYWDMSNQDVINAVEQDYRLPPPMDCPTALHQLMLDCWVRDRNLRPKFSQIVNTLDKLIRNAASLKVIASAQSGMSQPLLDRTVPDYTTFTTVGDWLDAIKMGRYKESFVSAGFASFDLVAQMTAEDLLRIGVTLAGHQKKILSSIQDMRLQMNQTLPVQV
# [18] = biological target: T5, Ephrin type-B receptor 3 (Homo sapiens); settings: at 10 µM
SMILES,residual activity [1],residual activity [2],residual activity [3],residual activity [4],residual activity [5],residual activity [6],residual activity [7],residual activity [8],residual activity [9],residual activity [10],residual activity [11],residual activity [12],residual activity [13],residual activity [14],residual activity [15],residual activity [16],residual activity [17],residual activity [18]
O=c1cc(N2CCOCC2)oc2c1ccc1ccccc12,94%,103%,124%,93%,103%,84%,100%,97%,95%,89%,101%,108%,106%,92%,132%,–,–,–
Cn1sc(=O)n(Cc2ccccc2)c1=O,86%,–,–,–,86%,86%,87%,84%,90%,–,87%,80%,87%,98%,95%,–,–,–
O=C1Nc2ccc(Cl)cc2/C1=C/c1cc(Cl)c(O)c(Cl)c1,54%,90%,–,–,92%,71%,90%,79%,94%,86%,–,–,91%,76%,115%,99%,113% (inactive),115%
